Screens: PubChem, Broad Institute
Not all results are given here.
IDE exosite FP: exo-site inhibitors of human insulin-degrading enzyme. purified IDE, FL-6b probe fluorescence polarization; active compounds read low. z-score at 20 µM. 17,000 compounds, 6.3% hits;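 active = z-score of -3 or lower, meaning strong loss of probe binding signal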;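 note: His-tagged human IDE residues 42-1019 made in E. coli with 30 nM FL-6b probe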
Calls only; – = inactive.

SMILES | IDE exosite FP
COC(=O)[C@H]1[C@H](CO)[C@H]2Cn3c(cccc3=O)[C@@H]1N2CCc1ccccc1 | –
COc1cccc(-c2ccc([C@H]3[C@@H](CO)N4CCCCN(C(=O)Cc5ccncc5)C[C@@H]34)cc2)c1 | –
O=C(Cc1ccccc1)N1CCCCN2[C@@H](CO)[C@@H](c3ccc(-c4ccccc4)cc3)[C@@H]2C1 | –
COc1ccc(-c2ccc([C@H]3[C@@H](CO)N4CCCCN(C(=O)Cc5ccccc5)C[C@@H]34)cc2)cc1 | –
N#Cc1cccc(-c2ccc([C@@H]3[C@@H](CO)N4CCCCN(C(=O)Cc5ccccc5)C[C@@H]34)cc2)c1 | –
O=C(Cc1ccncc1)N1CCCCN2[C@H](CO)[C@H](c3ccc(-c4ccncc4)cc3)[C@@H]2C1 | –
O=C(Cc1ccccc1)N1CCCCN2[C@H](CO)[C@H](c3ccc(C#CC4(O)CCCC4)cc3)[C@@H]2C1 | –
O=C(Cc1ccncc1)N1CCCCN2[C@H](C1)[C@@H](c1ccc(C#CC3(O)CCCC3)cc1)[C@@H]2CO | –
